Ten sequences from PMC11006913 can be followed below.

Experiment in all cases: PBM; 200 nM protein, PBS
Holding throughout (conditions): dsDNA, one strand shown

The target of assay [1] is HESX1 (Homo sapiens, UniProt Q9UBX0 95-180, R165K).
Assay [2] concerns the target HESX1 (Homo sapiens, UniProt Q9UBX0 95-180).
The target of assay [3] is ALX1 (Homo sapiens, UniProt Q15699 118-204, L144V).
In assay [4] the target is ALX1 (Homo sapiens, UniProt Q15699 118-204, L144R).
Assay [5] concerns the target HESX1 (Homo sapiens, UniProt Q9UBX0 95-180, R109Q).
The target in assay [6] is HESX1 (Homo sapiens, UniProt Q9UBX0 95-180, P111T).
Assay [7] concerns the target HESX1 (Homo sapiens, UniProt Q9UBX0 95-180, F115L).
The target in assay [8] is ALX1 (Homo sapiens, UniProt Q15699 118-204).
For assay [9], the target named is ALX4 (Homo sapiens, UniProt Q9H161 200-286).
Assay [10] concerns the target PRRX1 (Homo sapiens, UniProt P54821 80-166, F113S).
Assay [11] has as its target ALX4 (Homo sapiens, UniProt Q9H161 200-286, Q225E).
The target in assay [12] is MSX2 (Homo sapiens, UniProt P35548 130-214, R199I).
For assay [13], the target named is PROP1 (Homo sapiens, UniProt O75360 56-141).
In assay [14] the target is PROP1 (Homo sapiens, UniProt O75360 56-141, R99H).
In assay [15] the target is ALX3 (Homo sapiens, UniProt O95076 139-225, L168Q).
Assay [16] has as its target PROP1 (Homo sapiens, UniProt O75360 56-141, F88S).
In assay [17] the target is MSX2 (Homo sapiens, UniProt P35548 130-214, F161Y).
Assay [18] deals with PRRX1 (Homo sapiens, UniProt P54821 80-166).
Chain of PRRX1 (Homo sapiens, UniProt P54821 80-166) (P54821 80-166): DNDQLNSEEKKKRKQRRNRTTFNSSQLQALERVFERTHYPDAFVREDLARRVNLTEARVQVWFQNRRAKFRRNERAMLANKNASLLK

Chain of ALX1 (Homo sapiens, UniProt Q15699 118-204, L144V) (Q15699 118-204 L144V): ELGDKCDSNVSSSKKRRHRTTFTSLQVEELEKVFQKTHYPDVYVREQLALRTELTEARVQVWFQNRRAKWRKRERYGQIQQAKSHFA
Chain of HESX1 (Homo sapiens, UniProt Q9UBX0 95-180, R109Q) (Q9UBX0 95-180 R109Q): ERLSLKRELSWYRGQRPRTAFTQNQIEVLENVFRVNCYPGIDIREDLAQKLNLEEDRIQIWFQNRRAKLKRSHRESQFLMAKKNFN
Chain of MSX2 (Homo sapiens, UniProt P35548 130-214, R199I) (P35548 130-214 R199I): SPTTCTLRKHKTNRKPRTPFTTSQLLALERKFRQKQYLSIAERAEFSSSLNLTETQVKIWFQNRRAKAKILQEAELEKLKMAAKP
Chain of HESX1 (Homo sapiens, UniProt Q9UBX0 95-180, F115L) (Q9UBX0 95-180 F115L): as the sequence (Q9UBX0 95-180 R109Q) above, with Q15R, F21L counted along it
Chain of HESX1 (Homo sapiens, UniProt Q9UBX0 95-180, R165K) (Q9UBX0 95-180 R165K): as the sequence (Q9UBX0 95-180 R109Q) above, with Q15R, R71K counted along it
Chain of ALX1 (Homo sapiens, UniProt Q15699 118-204) (Q15699 118-204): as the sequence (Q15699 118-204 L144V) above, with V27L counted along it
Chain of MSX2 (Homo sapiens, UniProt P35548 130-214, F161Y) (P35548 130-214 F161Y): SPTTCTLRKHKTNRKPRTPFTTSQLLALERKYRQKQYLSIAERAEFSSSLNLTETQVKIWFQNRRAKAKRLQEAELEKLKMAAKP
Chain of HESX1 (Homo sapiens, UniProt Q9UBX0 95-180, P111T) (Q9UBX0 95-180 P111T): as the sequence (Q9UBX0 95-180 R109Q) above, with Q15R, P17T counted along it
Chain of HESX1 (Homo sapiens, UniProt Q9UBX0 95-180) (Q9UBX0 95-180): as the sequence (Q9UBX0 95-180 R109Q) above, with Q15R counted along it
Chain of ALX1 (Homo sapiens, UniProt Q15699 118-204, L144R) (Q15699 118-204 L144R): as the sequence (Q15699 118-204 L144V) above, with V27R counted along it
Chain of PROP1 (Homo sapiens, UniProt O75360 56-141) (O75360 56-141): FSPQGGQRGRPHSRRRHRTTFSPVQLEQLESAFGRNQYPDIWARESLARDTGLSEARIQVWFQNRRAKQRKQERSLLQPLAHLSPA
Chain of ALX4 (Homo sapiens, UniProt Q9H161 200-286) (Q9H161 200-286): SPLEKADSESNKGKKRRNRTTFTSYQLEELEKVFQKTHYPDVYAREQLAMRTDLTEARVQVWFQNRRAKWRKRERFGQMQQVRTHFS
Chain of ALX4 (Homo sapiens, UniProt Q9H161 200-286, Q225E) (Q9H161 200-286 Q225E): as the sequence (Q9H161 200-286) above, with Q26E counted along it
Chain of PROP1 (Homo sapiens, UniProt O75360 56-141, R99H) (O75360 56-141 R99H): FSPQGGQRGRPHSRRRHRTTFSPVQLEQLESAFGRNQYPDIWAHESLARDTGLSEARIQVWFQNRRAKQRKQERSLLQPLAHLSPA
Chain of PRRX1 (Homo sapiens, UniProt P54821 80-166, F113S) (P54821 80-166 F113S): as the sequence (P54821 80-166) above, with F34S counted along it
Chain of ALX3 (O95076 139-225 L168Q): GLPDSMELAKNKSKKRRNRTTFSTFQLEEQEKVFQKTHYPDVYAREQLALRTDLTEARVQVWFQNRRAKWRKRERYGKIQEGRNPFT
Chain of PROP1 (Homo sapiens, UniProt O75360 56-141, F88S) (O75360 56-141 F88S): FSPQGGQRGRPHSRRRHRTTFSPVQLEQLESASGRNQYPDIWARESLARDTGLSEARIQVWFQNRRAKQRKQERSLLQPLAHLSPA

As to GCCAGCCC, the binding signal is 6.58 upbm affinity estimate (log intensity, higher = more binding, comparable within an allelic series) in assay [1]; 6.38 upbm affinity estimate (log intensity, higher = more binding, comparable within an allelic series) in assay [2]; 6.53 upbm affinity estimate (log intensity, higher = more binding, comparable within an allelic series) in [3]; 6.62 upbm affinity estimate (log intensity, higher = more binding, comparable within an allelic series) in assay [4]; 6.42 upbm affinity estimate (log intensity, higher = more binding, comparable within an allelic series) in [5]; 6.51 upbm affinity estimate (log intensity, higher = more binding, comparable within an allelic series) in assay [6]. Also, the binding signal is 6.51 upbm affinity estimate (log intensity, higher = more binding, comparable within an allelic series) in assay [7] and 6.43 upbm affinity estimate (log intensity, higher = more binding, comparable within an allelic series) in assay [8].
Regarding CTGCATTA, the binding signal in [1] was 7.23 upbm affinity estimate (log intensity, higher = more binding, comparable within an allelic series); in [2], 7.34 upbm affinity estimate (log intensity, higher = more binding, comparable within an allelic series); in [3] it was 8.85 upbm affinity estimate (log intensity, higher = more binding, comparable within an allelic series); in [4], 8.64 upbm affinity estimate (log intensity, higher = more binding, comparable within an allelic series); in assay [6], 7.12 upbm affinity estimate (log intensity, higher = more binding, comparable within an allelic series); in assay [7] it was 6.71 upbm affinity estimate (log intensity, higher = more binding, comparable within an allelic series). Also, in assay [8], the binding signal is 9.15 upbm affinity estimate (log intensity, higher = more binding, comparable within an allelic series).
On to AATTATTA, for which the binding signal in [1] is 11.5 upbm affinity estimate (log intensity, higher = more binding, comparable within an allelic series); in assay [9], 13.5 upbm affinity estimate (log intensity, higher = more binding, comparable within an allelic series); in [10], 11.3 upbm affinity estimate (log intensity, higher = more binding, comparable within an allelic series); in assay [11], 12.8 upbm affinity estimate (log intensity, higher = more binding, comparable within an allelic series); in assay [2], 11.7 upbm affinity estimate (log intensity, higher = more binding, comparable within an allelic series); in assay [12], 12.3 upbm affinity estimate (log intensity, higher = more binding, comparable within an allelic series). Moreover, the binding signal in [3] was 11.4 upbm affinity estimate (log intensity, higher = more binding, comparable within an allelic series); in assay [4], 11.2 upbm affinity estimate (log intensity, higher = more binding, comparable within an allelic series); in assay [13] it was 11 upbm affinity estimate (log intensity, higher = more binding, comparable within an allelic series); in assay [5] it was 8.87 upbm affinity estimate (log intensity, higher = more binding, comparable within an allelic series); in assay [14] it was 10.8 upbm affinity estimate (log intensity, higher = more binding, comparable within an allelic series); in assay [15], 10.4 upbm affinity estimate (log intensity, higher = more binding, comparable within an allelic series). Moreover, the binding signal in assay [6] is 10.3 upbm affinity estimate (log intensity, higher = more binding, comparable within an allelic series); in [16], 7.79 upbm affinity estimate (log intensity, higher = more binding, comparable within an allelic series); in assay [17], 13.1 upbm affinity estimate (log intensity, higher = more binding, comparable within an allelic series); in assay [7], 8 upbm affinity estimate (log intensity, higher = more binding, comparable within an allelic series); in [8] it was 12 upbm affinity estimate (log intensity, higher = more binding, comparable within an allelic series); in assay [18], 13.4 upbm affinity estimate (log intensity, higher = more binding, comparable within an allelic series).
Consider ACCGTCCG, for which the binding signal in assay [1] was 6.56 upbm affinity estimate (log intensity, higher = more binding, comparable within an allelic series); in assay [2] it was 6.57 upbm affinity estimate (log intensity, higher = more binding, comparable within an allelic series); in assay [5] it was 6.49 upbm affinity estimate (log intensity, higher = more binding, comparable within an allelic series); in assay [6], 6.5 upbm affinity estimate (log intensity, higher = more binding, comparable within an allelic series); in assay [7], 6.47 upbm affinity estimate (log intensity, higher = more binding, comparable within an allelic series).
For AGAGCGCG, the binding signal was 6.51 upbm affinity estimate (log intensity, higher = more binding, comparable within an allelic series) in [1]; 6.38 upbm affinity estimate (log intensity, higher = more binding, comparable within an allelic series) in [2]; 6.56 upbm affinity estimate (log intensity, higher = more binding, comparable within an allelic series) in [5]; 6.61 upbm affinity estimate (log intensity, higher = more binding, comparable within an allelic series) in assay [6]; 6.46 upbm affinity estimate (log intensity, higher = more binding, comparable within an allelic series) in assay [7].
TCCCCCCA: the binding signal in assay [1] is 6.55 upbm affinity estimate (log intensity, higher = more binding, comparable within an allelic series); in assay [2] it was 6.5 upbm affinity estimate (log intensity, higher = more binding, comparable within an allelic series); in assay [5], 6.55 upbm affinity estimate (log intensity, higher = more binding, comparable within an allelic series); in assay [6], 6.52 upbm affinity estimate (log intensity, higher = more binding, comparable within an allelic series); in assay [7] it was 6.55 upbm affinity estimate (log intensity, higher = more binding, comparable within an allelic series).
On to CCAGCGCA, for which the binding signal in assay [1] is 6.46 upbm affinity estimate (log intensity, higher = more binding, comparable within an allelic series); in assay [2] it was 6.4 upbm affinity estimate (log intensity, higher = more binding, comparable within an allelic series); in assay [12], 9.46 upbm affinity estimate (log intensity, higher = more binding, comparable within an allelic series); in assay [5] it was 6.49 upbm affinity estimate (log intensity, higher = more binding, comparable within an allelic series); in assay [6], 6.38 upbm affinity estimate (log intensity, higher = more binding, comparable within an allelic series); in assay [17], 9.44 upbm affinity estimate (log intensity, higher = more binding, comparable within an allelic series). In [7], the binding signal was 6.38 upbm affinity estimate (log intensity, higher = more binding, comparable within an allelic series).
Turning to CGATTATC, the binding signal in assay [1] was 8.23 upbm affinity estimate (log intensity, higher = more binding, comparable within an allelic series); in assay [2], 8.64 upbm affinity estimate (log intensity, higher = more binding, comparable within an allelic series); in assay [7] it was 6.88 upbm affinity estimate (log intensity, higher = more binding, comparable within an allelic series).
Consider CGCAATTA, for which the binding signal in assay [1] was 11.6 upbm affinity estimate (log intensity, higher = more binding, comparable within an allelic series); in [2], 11.8 upbm affinity estimate (log intensity, higher = more binding, comparable within an allelic series); in assay [12] it was 12.6 upbm affinity estimate (log intensity, higher = more binding, comparable within an allelic series); in [5] it was 8.21 upbm affinity estimate (log intensity, higher = more binding, comparable within an allelic series); in assay [6], 10.1 upbm affinity estimate (log intensity, higher = more binding, comparable within an allelic series); in [17] it was 13.4 upbm affinity estimate (log intensity, higher = more binding, comparable within an allelic series). For the same sequence, the binding signal in [7] was 7.22 upbm affinity estimate (log intensity, higher = more binding, comparable within an allelic series).
For CGGGCCCG, the binding signal is 6.56 upbm affinity estimate (log intensity, higher = more binding, comparable within an allelic series) in [1]; 6.74 upbm affinity estimate (log intensity, higher = more binding, comparable within an allelic series) in [2]; 6.76 upbm affinity estimate (log intensity, higher = more binding, comparable within an allelic series) in assay [5]; 6.72 upbm affinity estimate (log intensity, higher = more binding, comparable within an allelic series) in assay [6]; 6.55 upbm affinity estimate (log intensity, higher = more binding, comparable within an allelic series) in [7].
